# Sampled rows, rich in hits. Any-hit rate of the full collection: about 11%.
# Luciferase inh – blocks purified firefly luciferase enzyme activity | purified P. pyralis luciferase, luminescence, biochemical | 76,000 tested, 2.5% active | AID 1347043 | P08659 | Potency, µM (top dose mostly 115 µM), hits mostly inhibitors; note: nearly all actives have a fitted effect of over 65% in size
# Target sequence (P08659 whole entry, looked up): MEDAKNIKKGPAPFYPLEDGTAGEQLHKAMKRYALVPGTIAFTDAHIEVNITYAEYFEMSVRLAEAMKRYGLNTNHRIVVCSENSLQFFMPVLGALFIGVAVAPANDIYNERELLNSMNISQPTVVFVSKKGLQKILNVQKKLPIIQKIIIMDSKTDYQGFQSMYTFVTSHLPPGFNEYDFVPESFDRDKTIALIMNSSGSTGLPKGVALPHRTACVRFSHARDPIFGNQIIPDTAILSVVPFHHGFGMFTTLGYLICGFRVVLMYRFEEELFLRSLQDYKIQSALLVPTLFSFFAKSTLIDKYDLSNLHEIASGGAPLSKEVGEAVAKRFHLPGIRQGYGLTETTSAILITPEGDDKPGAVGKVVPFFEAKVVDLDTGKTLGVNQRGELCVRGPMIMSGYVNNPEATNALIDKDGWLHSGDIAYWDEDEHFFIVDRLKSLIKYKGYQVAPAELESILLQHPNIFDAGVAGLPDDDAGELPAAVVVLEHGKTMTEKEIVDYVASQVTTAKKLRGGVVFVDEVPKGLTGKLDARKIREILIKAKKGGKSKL
#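 Luminescence read by CCD imaging after purified firefly luciferase (10nM final) was added to substrate buffer holding 10uM D-luciferin and 10uM ATP, pH 7.5, pre-dosed with compound.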
# NPR1 antag – human Npr1 receptor antagonism; Potency, µM (series often up to 46.3 µM), without a hit: at the top dose activity change, negative = inhibition, most hits filed as inhibitors; P16066; AID 1347048; HEK293 hNpr1 GloSensor cGMP, ANP-stimulated luminescence; 76,000 tested, 1.6% active; calls by dose curve; note: nearly all actives have a fitted effect of over 60% in size
#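 Compound pre-incubated 30 min at room temperature on GloSensor-loaded HEK293 cells stably carrying hNpr1 and the pGS-40F cGMP biosensor. Stimulation uses hNppA at 0.1 nM final; luminescence is taken at baseline and 20 min post-agonist.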
# HEK cytotox – cytotoxic compounds in HEK 293 cells; 94,000 tested, 6.6% active; HEK 293 viability, ATP luminescence (CellTiter-Glo), 48-72 h; Potency, µM (highest dose often 115 µM), for the others: at the top dose activity change, negative = cytotoxicity, actives largely listed as inhibitors; note: nearly all actives have a fitted effect of over 60% in size
#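 CellTiter-Glo luminescence (cellular ATP) was read after 48 or 72 hr of compound exposure at 37 degree Celsius. Cells were HEK 293 plated at 250 cells/well.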
# NIH3T3 tox – kills NIH 3T3 cells; 94,000 tested, 4.3% active; NIH 3T3 viability, CellTiter-Glo ATP luminescence, 48-72 h; Potency, µM (titrated, usually from 96.7 µM), inactives show top-dose activity change, negative = cytotoxicity, usual class: inhibitors; note: nearly all actives have a fitted effect of over 55% in size
#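 Luminescent ATP readout (CellTiter-Glo, 10 min RT) after 48 or 72 hr compound exposure of NIH 3T3 cells seeded at 400 cells/well in 1536-well format; quantitative HTS.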
# * marks the source's active call; other numbers are inactive results; i = inactive; ? = inconclusive; · = no result given; [ ] = another dose, or the depositor's remark. Unless noted, calls come from the whole dose curve; as a rule, active = well fitted curve in the direction sought with a large enough effect; inconclusive = small, poorly fitted or top-dose-only effect, or another doubt; inactive = no such curve, though single readings can be large; an effect the other way counts as inactive or inconclusive. % is set by controls: 0 for no effect and ±100 for the full control effect; potency is the fitted concentration of half-maximal effect.
SMILES,Luciferase inh,NPR1 antag,HEK cytotox,NIH3T3 tox
CC[C@H]1CN2CC[C@H]1C[C@@H]2COC(=O)Nc1cc(OC)cc(OC)c1,i,3%[70.6 µM],100µM*,?
COc1ccc(NC(=O)OC[C@H]2C[C@@H]3CCN2C[C@@H]3c2cc(C3CCCC3)nc(-c3ccncc3)n2)cc1,i,?,14µM*,?
COc1cc2c(cc1OCc1ccccc1)NC(=O)C21CCN(Cc2nccn2C)CC1,?,4%[70.6 µM],?,?
CC(=O)N1C[C@@H]2C[C@H](C1)c1ccc(NC(=O)Nc3ccccc3)c(=O)n1C2,i,7%[70.6 µM],i,i
CN1Cc2ccccc2-n2ccnc2C12CCN(C(=O)c1ccc(F)cc1)CC2,i,-2%,-9%,?
O=c1ccc(-c2cccs2)c2n1C[C@H]1C[C@@H]2CN(S(=O)(=O)c2cccs2)C1,i,-9%[70.6 µM],-13%[172 µM],-26%[174 µM]
CCC(CC)c1cc([C@H]2CN3CC[C@H]2C[C@@H]3CNC(=O)c2ccco2)nc(-c2ccncc2)n1,i,-2%,-4%,-10%
Cc1ccccc1S(=O)(=O)N1[C@H]2CC[C@@H]1c1cnc(-c3ccc(F)cc3)nc1C2,i,?,28µM*,?
Cc1nc(-c2ccccc2Br)cc([C@H]2CN3CC[C@H]2C[C@@H]3CNC(=O)c2ccc(N(C)C)cc2)n1,i,-8%,28µM*,?
COc1cc2c(cc1OCc1ccccc1)NC(=O)C21CCN(c2ncccn2)CC1,i,-27%[70.6 µM],?,?
COCCOCC(=O)N1CCC2(CC1)c1nccn1-c1ccccc1CN2CC(C)C,i,-14%,-15%,i
CC(C)(C)c1ccc(-c2cn(C[C@H]3CC4CCN3C[C@@H]4C(=O)Nc3ccccc3)nn2)cc1 (stereo partly specified),?,1%,28µM*,28µM*
CCCS(=O)(=O)NC[C@H]1C[C@@H]2CCN1C[C@@H]2CC,i,-5%[70.6 µM],5%[230 µM],i
Cc1ccccc1-c1ccc2n(c1=O)C[C@H]1C[C@@H]2CN(Cc2cccs2)C1,i,?,71µM*,?
Cc1ccsc1C(=O)N1[C@H]2CC[C@@H]1c1cnc(-c3ccccc3)nc1C2,·,·,10µM*,?
CCN(CC)C[C@H]1CN2CC[C@H]1C[C@@H]2CNS(=O)(=O)c1ccc(Cl)cc1,i,2%[70.6 µM],?,71µM*
Cc1nc(-c2cccs2)cc([C@H]2CN3CC[C@H]2C[C@@H]3CNC(=O)C2CC2)n1,i,-5%[70.6 µM],-18%[172 µM],-27%[174 µM]
COc1ccc2c(c1)C1(CCN(C(=O)COc3ccc(Cl)cc3)C1)C(=O)N2C (stereo unspecified),28µM*,-19%,-21%,?
CSc1cccc(NC(=O)NC[C@H]2C[C@@H]3CCN2C[C@@H]3CN(C)Cc2ccccc2)c1,i,-1%,28µM*,22µM*
O=C1N(c2ccccn2)C[C@H]2CN(Cc3ccccc3)CCN12,20µM*,-21%[70.6 µM],-7%[172 µM],-12%[138 µM]
O=[S+]1([O-])NC2(CCN(Cc3ccncc3)C2)COc2ccncc21 (stereo unspecified),·,·,4%,i
C=C[C@H]1CN2CC[C@H]1C[C@@H]2CNC(=O)Nc1cccc(C#N)c1,i,1%[70.6 µM],4%[172 µM],-5%[174 µM]
COc1cc2c(cc1Oc1cccc(N(C)C)c1)NC(=O)C21CCN(c2ncccn2)CC1,i,?,?,?
CC(=O)NC[C@H]1C[C@@H]2CCN1C[C@@H]2c1cc(-c2cccs2)nc(C)n1,i,-14%[70.6 µM],?,?
COc1cc2c(cc1OC1CCCC1)NC(=O)C21CCN(c2ncccn2)CC1,i,0%[70.6 µM],100µM*,?
SMILES,Luciferase inh,NPR1 antag,HEK cytotox,NIH3T3 tox
COC1CCN(CC2CCCCCN2C(=O)Cc2cccc(F)c2)CC1 (stereo unspecified),·,·,-31%,-19%
Cc1ccc([C@H]2CN(C(=O)c3cc(C(C)C)on3)[C@@H]3C4CCN(CC4)[C@H]23)cc1,i,-1%,?,?
CCC(CC)c1cc([C@H]2CN3CC[C@H]2C[C@@H]3CNC(=O)c2ccc(C)cc2)nc(-c2ccncc2)n1,i,-12%,45µM*,?
COc1cc2c(cc1OCc1ccccc1)N(C(=O)C(C)C)CC21CCN(C)CC1,i,7%[70.6 µM],?,89µM*
CCOC(=O)[C@H]1CN(C(=O)OCC(C)(C)C)[C@]2(C)C(=O)N(CCO)c3ccccc3[C@H]12,·,·,?,-5%[46.1 µM]
COc1cc2c(cc1OCc1ccccc1)NC(=O)C21CCN(Cc2ccccc2)CC1,i,-25%[70.6 µM],32µM*,32µM*
COc1cc2c(cc1CCc1ccccc1)N([S+](=O)([O-])c1ccc3c(c1)CCO3)CC21CCN(C(C)=O)CC1,i,-3%,?,25µM*
COc1ccc(C(=O)NC[C@H]2C[C@@H]3CCN2C[C@@H]3c2cc(-c3ccc(N(C)C)cc3)nc(C)n2)cc1,i,-6%,25µM*,40µM*
COc1cc2c(cc1OCc1ccccc1)N(C(=O)Cc1ccc3c(c1)OCO3)CC21CCN(C)CC1,i,7%,79µM*,?
Cc1cc(CN2CCC3(CC2)C(=O)Nc2ccccc23)no1,·,·,-5%[172 µM],-9%[138 µM]
CCCNC(=O)OC[C@H]1C[C@@H]2CCN1C[C@@H]2c1cc(-c2ccccc2OC)nn1C,i,-1%[70.6 µM],?,?
CCC(CC)c1cc([C@H]2CN3CC[C@H]2C[C@@H]3COC(=O)Nc2ccccc2)nc(-c2ccncc2)n1,i,-2%,-14%,-18%
Cc1ccc(C(=O)NC[C@H]2C[C@@H]3CCN2C[C@@H]3c2cc(C3CCCCC3)nn2C)cc1,i,-11%[70.6 µM],?,35µM*
Cc1ncc2c(n1)C[C@@H]1CC[C@H]2N1C(=O)c1ccc(C(C)C)cc1,i,12%,-27%,-13%
Cc1nc(-c2cccs2)cc([C@H]2CN3CC[C@H]2C[C@@H]3CNC(=O)C(C)(C)C)n1,i,-8%[70.6 µM],?,?
CCC(CC)c1cc([C@H]2CN3CC[C@H]2C[C@@H]3CNC(C)=O)nc(-c2ccncc2)n1,i,?,100µM*,45µM*
Cc1nc(-c2cccs2)cc([C@H]2CN3CC[C@H]2C[C@@H]3CNC(=O)c2ccc3c(c2)OCO3)n1,i,-7%,?,40µM*
C=C[C@H]1CN2CC[C@H]1C[C@@H]2CNC(=O)c1ccc(N(C)C)cc1,i,6%[70.6 µM],?,-21%[174 µM]
COc1ccc2c(C)c(C(=O)N3CCC(C#N)(c4ccccc4)CC3)oc2c1,i,-18%,?,?
Cc1nc(-c2ccc(N(C)C)cc2)cc([C@H]2CN3CC[C@H]2C[C@@H]3CNC(=O)c2ccccc2)n1,i,-2%,?,45µM*
Cc1nc(-c2ccccc2Br)cc([C@H]2CN3CC[C@H]2C[C@@H]3CNC(=O)Nc2ccccc2)n1,?,0%,79µM*,?
CCCc1cc(C(=O)N2C[C@@H](c3ccc(F)cc3)[C@@H]3[C@H]2C2CCN3CC2)n[nH]1,i,8%,5%,i
Cn1nc(C2CCCCC2)cc1[C@H]1CN2CC[C@H]1C[C@@H]2CNC(=O)Nc1ccccc1,i,3%[70.6 µM],32µM*,28µM*
